Measured values published in PubChem BioAssay AID652015 (National Center for Advancing Translational Sciences (NCATS), 2013).
Records with an inconclusive call do not appear. A call without a number means that no potency is given here. The source made the active and inactive calls. Calls follow the shape of the dose curve; as a rule, active = well fitted inhibition curve with a large enough effect; inconclusive = small, poorly fitted or top-dose-only effect; inactive = no such curve, though single readings can be large or run the other way.

Target: Coelenterazine h 2-monooxygenase (Renilla reniformis) (UniProt P27652)
Sequence (P27652 whole entry, looked up): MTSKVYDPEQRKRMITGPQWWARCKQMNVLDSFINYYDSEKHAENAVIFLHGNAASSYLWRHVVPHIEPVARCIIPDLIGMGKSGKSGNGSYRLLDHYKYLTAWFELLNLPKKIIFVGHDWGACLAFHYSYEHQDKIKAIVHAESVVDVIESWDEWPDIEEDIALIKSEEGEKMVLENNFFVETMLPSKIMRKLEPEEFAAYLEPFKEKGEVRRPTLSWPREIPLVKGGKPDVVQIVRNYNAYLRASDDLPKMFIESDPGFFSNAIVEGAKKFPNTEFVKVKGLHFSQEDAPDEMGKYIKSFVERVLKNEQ
Experiment: qHTS Assay for Inhibitors of Sea Pansy Luciferase from the GSK Published Protein Kinase Inhibitor Set
Conditions: purified Renilla luciferase, luminescence; series mostly up to 57.5 µM
Method in brief: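 qHTS (roughly 60 uM down to 300 pM) against 1 nM Renilla luciferase, substrate coelenterazine h 5 uM, Tris acetate pH 7.5 buffer with NaCl, Tween-20 and BSA. Luminescence measured after an average 2 min incubation.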
Potency is read from the fitted curve at half-maximal effect.

SMILES | Potency
CCN(CC)S(=O)(=O)c1ccc(OC)c(Nc2ncc(-c3ccccc3)o2)c1 | inactive
CN(C)C(=O)OC1CNC(C#Cc2cc3ncnc(Nc4ccc(OCc5cccc(F)c5)c(Cl)c4)c3s2)C1 (centres undefined) | inactive
O=C(Nc1ccc(Oc2ccc3nc(NC(=O)c4ccccc4)[nH]c3c2)cc1)Nc1cc(C(F)(F)F)ccc1F | inactive
COC(=O)c1cncc(C=Cc2c(C)cc(O)cc2C)c1 | inactive
CN(c1ccc(NC(=O)NCCN2CCOCC2)cc1)c1ccnc(Nc2ccc(CS(C)(=O)=O)cc2)n1 | inactive
COc1cccc(-n2cnc3c(NN=Cc4ccncc4)ncnc32)c1 | inactive
N#Cc1cccc(Nc2ncc(-c3ccccc3)o2)c1 | inactive
Cc1cc(O)cc(C)c1C=Cc1cncc(C(=O)OC(C)(C)C)c1 | inactive
CC(=O)Nc1cccc(C#Cc2cncnc2Nc2ccc(OCc3cccc(F)c3)c(Cl)c2)n1 | inactive
CS(=O)(=O)CCNCc1ccc(-c2ccc3ncnc(Nc4ccc(OCc5cccc(C(F)(F)F)c5)cc4)c3c2)o1 | inactive
NS(=O)(=O)c1ccc(N=Nc2c(O)[nH]c3ccc(-c4cnco4)cc23)cc1 | inactive
COc1ccc(Nc2ncc(-c3ccccc3)o2)cc1OC | inactive
N#Cc1c(NC(=O)c2ccccc2F)sc2c1CCCC2 | inactive
CCN1CCC(C(=O)Nc2n[nH]c3nnc(-c4cccc(F)c4F)cc23)CC1 | inactive
N#Cc1ccc2c(-c3ccnc(NC4CC4)n3)c(-c3ccc(F)cc3)nn2c1 | inactive
CC(=O)NCc1cccc(C#Cc2cncnc2Nc2ccc(OCc3cccc(F)c3)c(Cl)c2)c1 | inactive
O=C(Nc1n[nH]c2nc(-c3ccc(O)cc3)c(Br)cc12)C1CC1 | inactive
Nc1nonc1-c1nc2cnccc2n1C1CCCCC1 | inactive
O=S1CCN(Cc2ccc(-c3ccc4ncnc(Nc5ccc(OCc6ccccc6)c(Cl)c5)c4c3)o2)CC1 | inactive
COc1ccc(-c2ccncc2)cc1C(N)=O | inactive

SMILES | Potency
CNC(=O)c1cncc(C=Cc2ccccc2C)c1 | inactive
O=C(OC1CNC(C#Cc2cc3ncnc(Nc4ccc5c(ccn5Cc5cc(F)ccc5F)c4)c3s2)C1)N1CCOCC1 (centres undefined) | inactive
COc1ccc(COc2ccc(Cc3cnc(N)nc3N)cc2OC)cc1 | inactive
O=C1Nc2ccc(C(=O)c3ccco3)cc2/C1=C/c1cc(Cl)c(O)c(Cl)c1 | 16.3 µM (active)
COc1cc2ncn(-c3cc(OCc4ccccc4C(F)(F)F)c(C(C)=O)s3)c2cc1OC | inactive
CNC(=O)c1cncc(C=Cc2ccccc2Cl)c1 | inactive
CS(=O)(=O)Nc1ccc(-c2ccc3c(NC(=O)C4CC4)n[nH]c3c2)cc1 | inactive
Cn1c(-c2nonc2N)nc2cnccc21 | inactive
CN(C)CCNC(=O)Nc1ccc(N(C)c2ccnc(Nc3ccc(CS(C)(=O)=O)cc3)n2)cc1 | inactive
Nc1nc(-c2cccc(Cl)c2)c(-c2ccc3ncccc3n2)s1 | inactive
Cc1cc(O)cc(C)c1C=Cc1cncc(C(=O)N(C)C)c1 | inactive
NS(=O)(=O)c1ccc(N=Nc2c(O)[nH]c3cccc(CCc4ccncc4)c23)cc1 | inactive
COc1ccc(-c2ccc3c(NC(=O)C4CC4)n[nH]c3n2)cc1 | inactive
Cc1ccc(NC(=O)c2ccoc2)cc1-c1ccc(C(=O)NCC2CC2)cc1 | inactive
Fc1ccc(-c2ncn(C3CCNCC3)c2-c2ccnc(Oc3ccc4c(c3)OCO4)n2)cc1 | inactive
COc1cccc(Nc2nccc(-c3cnn4ncccc34)n2)c1 | inactive
Cc1ccc2c(-c3ccnc(Nc4cccc(C(F)(F)F)c4)n3)c(-c3ccccc3)nn2n1 | inactive
CC(C)COC(=O)c1ccc2[nH]c(O)c(C=Nc3ccc(S(N)(=O)=O)cc3)c2c1 | inactive
NC(=O)Cc1ccccc1Oc1nccc(-c2c(-c3ccc(F)cc3)ncn2C2CCNCC2)n1 | inactive
